Rows were chosen to be rich in hits. Some 7.5% of all compounds tested hit in one or more screens of this group.
HCV inh – blocks hepatitis C virus | Huh7.5.1 HCVcc-Cre infection, luciferase reporter, 44 h | Potency, µM (series often up to 41.8 µM), actives largely listed as inhibitors | 340,000 tested, 3.4% active | AID 651820
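HCVcc-Cre virus at an moi near 0.5 was added right after compound to cells cultured 4 h from seeding (1,000 cells/well). Luciferase activity was determined 44 h later, 15 min after substrate addition at RT.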
VACV Venus inh – vaccinia inhibition (Venus reporter) | AID 720580 | 330,000 tested, 0.46% active | Potency, µM (highest dose often 36.5 µM), usual class: inhibitors | Vaccinia virus Venus reporter expression, fluorescence; calls by dose curve; tested in A549 cells; further: nearly all actives have a fitted effect of over 30% in size
FMDV inh – foot and mouth disease virus antiviral activity; Potency, µM (top dose mostly 57.9 µM), usual class: inhibitors; FMDV antiviral cell-based qHTS; AID 1159524; 410,000 tested, 1.2% active; calls by dose curve; tested in HEK293T cells; further: read-out not given here; nearly all actives have a fitted effect of over 45% in size
HCMV antiviral – human cytomegalovirus inhibition | activity change, negative = inhibition, % at 57.5 µM | 410,000 tested, 4.5% active | HFF cells, HCMV-luciferase reporter, 72 h; stronger effect = lower value; in the data active means activity change below about -60%; inconclusive means no clear call, values can overlap the other calls; inactive means above about -39%
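After 16 h attachment at 37C, HFF cells received test compound and HCMV-luciferase (1 PFU/cell); reporter luminescence read 72 h later, data normalized against buffer-only and known inhibitor Salinomycin.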
Giardia FBPA inh – inhibitors of Giardia lamblia fructose-1,6-bisphosphate aldolase; purified Giardia FBPA; Potency, µM (doses to about 59.6 µM), most hits filed as inhibitors; 290,000 tested, 0.71% active; AID 2451; further: nearly all actives have a fitted effect of over 55% in size
Target sequence (A8B2U2 whole entry, looked up): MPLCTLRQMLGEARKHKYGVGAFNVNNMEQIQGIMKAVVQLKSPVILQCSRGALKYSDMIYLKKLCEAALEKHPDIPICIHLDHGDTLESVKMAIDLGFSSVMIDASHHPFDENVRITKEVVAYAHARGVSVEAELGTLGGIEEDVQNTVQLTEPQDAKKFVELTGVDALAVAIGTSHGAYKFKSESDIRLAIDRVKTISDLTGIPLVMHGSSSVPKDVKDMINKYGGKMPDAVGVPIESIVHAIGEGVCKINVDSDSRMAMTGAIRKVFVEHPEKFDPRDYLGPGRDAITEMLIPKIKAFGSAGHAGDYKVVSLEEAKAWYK
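40 nM FBPA preincubated 10 min at RT with compound (up to 57.5 uM final), then substrate plus GAPDH/TPI/NAD/arsenate coupling and diaphorase/resazurin added. Fluorescence read after 20 min at RT, 525/598 nm.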
VACV mCherry inh – vaccinia inhibition (mCherry reporter). Vaccinia virus mCherry reporter infection, fluorescence. Potency, µM (highest dose often 36.5 µM), hits mostly inhibitors. 310,000 tested, 0.63% active. AID 720579; calls by dose curve; tested in A549 cells; further: nearly all actives have a fitted effect of over 35% in size
Numbers stand for hits; ! = not active in a repeat; [ ] = remark or other dose. Unless noted, the call rests on the fitted dose curve; in most records, active means well fitted curve in the direction sought with a large enough effect; inconclusive means small, poorly fitted or top-dose-only effect, or another doubt; inactive means no such curve, though single readings can be large; an effect the other way counts as inactive or inconclusive.

How did Nc1n[nH]c(=S)n1/N=C1/C(=O)Nc2ccccc21 do in these assays?
HCV inh: inactive; VACV Venus inh: inactive; FMDV inh: inactive; HCMV antiviral: inactive; Giardia FBPA inh: inconclusive; VACV mCherry inh: inactive

What do the screens show for `COc1cccc(C(=O)Nc2ccc(S(=O)(=O)NCc3ccco3)cc2)c1`?
HCV inh: 25µM; FMDV inh: inactive; HCMV antiviral: inactive; Giardia FBPA inh: inactive

Results for CC(C)c1ccc(NS(=O)(=O)c2ccc(Cl)nc2)cc1 ?
HCV inh: inactive; VACV Venus inh: 7.94µM; FMDV inh: inactive; HCMV antiviral: inactive; Giardia FBPA inh: inactive; VACV mCherry inh: 3.98µM

What do the screens show for `CC(=O)Nc1sc(N/N=C/c2ccccc2)nc1-c1ccc(C)cc1`?
HCV inh: inconclusive; VACV Venus inh: inactive; FMDV inh: inactive; HCMV antiviral: inactive; Giardia FBPA inh: inactive; VACV mCherry inh: inactive

How did Cc1cc2nc(Sc3c([N+](=O)[O-])nc(C)n3Cc3ccccc3)[nH]c2cc1C do in these assays?
HCV inh: inactive; VACV Venus inh: inconclusive; FMDV inh: 32µM; HCMV antiviral: inactive; Giardia FBPA inh: inactive; VACV mCherry inh: inconclusive

How did CN(C)c1ccc(/C=N/NC(=O)C(=O)/C=C2\NC3(CCCC3)Cc3ccccc32)cc1 do in these assays?
HCV inh: inconclusive; VACV Venus inh: inactive; FMDV inh: inactive; HCMV antiviral: -62.8; Giardia FBPA inh: inactive; VACV mCherry inh: inactive

What do the screens show for `COc1ccc(/C=N/NC(=O)c2ccc(F)cc2)cc1CN1CCc2cc(OC)c(OC)cc2C1C` (stereo not given)?
HCV inh: inconclusive; VACV Venus inh: inactive; FMDV inh: inactive; HCMV antiviral: inactive; Giardia FBPA inh: inactive; VACV mCherry inh: inactive

How did Nc1c(Cl)cc(-c2csc(N3CCCC3c3nc4cc(Cl)c(Cl)cc4n3CCCO)n2)cc1Cl (stereo not given) do in these assays?
HCV inh: 2µM; VACV Venus inh: inactive; FMDV inh: inactive; HCMV antiviral: inactive; VACV mCherry inh: inconclusive

What do the screens show for `Cc1ccc2[nH]c(C(=O)N/N=C/c3ccccc3O)c(C)c2c1`?
HCV inh: 3.55µM; VACV Venus inh: inconclusive; FMDV inh: inactive; HCMV antiviral: -99.5; Giardia FBPA inh: inactive; VACV mCherry inh: 3.55µM

Results for COc1cccc(C(O)c2nc(-c3ccc(Cl)cc3)cs2)c1 (stereo not given) ?
VACV Venus inh: inactive; FMDV inh: inconclusive; HCMV antiviral: inactive; VACV mCherry inh: inactive

How did Cc1cc(N=Nc2ccccc2C)ccc1N do in these assays?
HCV inh: 13µM; VACV Venus inh: inactive; FMDV inh: inactive; HCMV antiviral: inactive; VACV mCherry inh: inconclusive

How did COc1ccc(S(=O)(=O)N2CCN(Cc3ccc4c(c3)OCO4)CC2)cc1C do in these assays?
VACV Venus inh: inactive; FMDV inh: inactive; HCMV antiviral: inactive; VACV mCherry inh: inactive

Results for COCCOC(=O)c1[nH]c2c(c1C)C(=O)CC(c1cc(OC)c(OC)c(OC)c1)C2 (stereo not given) ?
HCV inh: 13µM; VACV Venus inh: inactive; FMDV inh: inconclusive; HCMV antiviral: inactive; Giardia FBPA inh: inactive; VACV mCherry inh: inactive

How did CC(C)(C)NCC(=Cc1ccccc1)C(=O)c1ccccc1 do in these assays?
HCV inh: inconclusive; VACV Venus inh: inconclusive; FMDV inh: 8.9µM; HCMV antiviral: -98; VACV mCherry inh: 10µM

Results for O=C(C1CCCCN1S(=O)(=O)c1ccccc1)N1CCN(C(c2ccccc2)c2ccccc2)CC1 (stereo not given) ?
HCV inh: 13µM; FMDV inh: inactive; HCMV antiviral: inactive; Giardia FBPA inh: inactive

How did CC1=CC2/C=C(\C)CCC(O)C(O)/C=C/C(=O)C23C(=O)NC(CC(C)C)C3C1C (stereo not given) do in these assays?
HCV inh: inconclusive; VACV Venus inh: inconclusive; FMDV inh: 6.31µM; Giardia FBPA inh: inactive; VACV mCherry inh: inconclusive

Results for CCc1ccc(-n2nc(C)c3c2NC(=O)CSC3c2ccc(C(=O)OC)cc2)cc1 (stereo not given) ?
VACV Venus inh: inactive; FMDV inh: inconclusive; HCMV antiviral: inactive; VACV mCherry inh: inactive

What do the screens show for `Oc1ccccc1Nc1nc(NCc2ccccc2)c2ccccc2n1`?
HCV inh: 11µM; VACV Venus inh: inconclusive; FMDV inh: inconclusive; HCMV antiviral: inconclusive; Giardia FBPA inh: inactive; VACV mCherry inh: inconclusive

What do the screens show for `CC(=O)c1cn(Cc2ccccc2C#N)c2ccccc12`?
HCV inh: 2.5µM; VACV Venus inh: inactive; FMDV inh: inconclusive; HCMV antiviral: -65; Giardia FBPA inh: inactive; VACV mCherry inh: inactive

Results for Oc1ccccc1CN1CCN(C(O)(c2ccccc2)c2ccccc2)CC1 ?
HCV inh: inconclusive; FMDV inh: inactive; HCMV antiviral: inactive; Giardia FBPA inh: inactive

What do the screens show for `CSc1ccccc1NC(=O)CN(C)C(=O)Cc1c(F)cccc1Cl`?
HCV inh: inactive; VACV Venus inh: inactive; FMDV inh: inactive; HCMV antiviral: inactive; Giardia FBPA inh: inactive; VACV mCherry inh: inactive

Results for CCOC(=O)C1(N(CC)CC)Sc2cc(C)ccc2NC1=O (stereo not given) ?
HCV inh: inconclusive; VACV Venus inh: inconclusive; FMDV inh: inactive; HCMV antiviral: inactive; VACV mCherry inh: inconclusive

Results for COc1cccc(C(C(=O)NC2CCCCC2)N(C(=O)c2cccs2)c2ccc3c(c2)OCO3)c1 (stereo not given) ?
HCV inh: inconclusive; FMDV inh: inactive; HCMV antiviral: -83; Giardia FBPA inh: inactive

What do the screens show for `O=C(CCSc1ccccc1)Nc1ccc(S(=O)(=O)N2CCOCC2)cc1`?
HCV inh: inactive; VACV Venus inh: inactive; FMDV inh: inactive; HCMV antiviral: inactive; Giardia FBPA inh: inactive; VACV mCherry inh: inactive

What do the screens show for `CCn1c(SCC(=O)Nc2cc(Cl)ccc2OC)nc2c([nH]c3ccccc32)c1=O`?
VACV Venus inh: inactive; FMDV inh: inactive; HCMV antiviral: inactive; VACV mCherry inh: inactive

How did Cc1ccc(NS(=O)(=O)c2cccc(C(=O)NCCCN3CCCC3=O)c2)cc1 do in these assays?
HCV inh: inactive[8.37 µM]; VACV Venus inh: inactive; FMDV inh: inactive; HCMV antiviral: -100.6; VACV mCherry inh: inactive

How did O=C(N/N=C\c1c(O)ccc2ccccc12)c1ccc(O)cc1 do in these assays?
HCV inh: inconclusive; FMDV inh: inactive; HCMV antiviral: -97.6; Giardia FBPA inh: inactive

How did CC(C)(C)c1cc(CCC(=O)NCc2ccncc2)cc(C(C)(C)C)c1O do in these assays?
HCV inh: inconclusive; VACV Venus inh: inactive; FMDV inh: inactive; VACV mCherry inh: inactive

How did Cc1sc2ncnc(Sc3ccccc3C(=O)Nc3ccccc3Cl)c2c1C do in these assays?
HCV inh: inactive; FMDV inh: inactive; HCMV antiviral: inactive; Giardia FBPA inh: inactive

Results for CC(C)CCNC(=O)CNC(=S)N(Cc1ccccc1)Cc1cccnc1 ?
HCV inh: inactive; VACV Venus inh: inactive; FMDV inh: inactive; HCMV antiviral: inactive; Giardia FBPA inh: inactive; VACV mCherry inh: inactive

Results for O=C(CSc1n[nH]c(-c2ccccn2)n1)Nc1ccccc1F ?
HCV inh: inconclusive; VACV Venus inh: inconclusive; FMDV inh: inactive; HCMV antiviral: inactive; Giardia FBPA inh: inactive; VACV mCherry inh: 28µM

How did Cc1nn2c(CN(C(=O)CN3CCOCC3)c3ccccc3)nnc2c2ccccc12 do in these assays?
HCV inh: inactive; VACV Venus inh: inactive; FMDV inh: inactive; HCMV antiviral: inactive; Giardia FBPA inh: inactive; VACV mCherry inh: inactive

How did CCCCC(=O)N(C)c1c(CC)nc2c(OCCC3CCCCC3)cccn12 do in these assays?
VACV Venus inh: inactive; FMDV inh: inconclusive; HCMV antiviral: -97.9; VACV mCherry inh: inactive

Assay outcomes deposited in PubChem by National Center for Advancing Translational Sciences (NCATS).
